Results on six compounds are retold here after PubChem BioAssay (NCATS).

For assay [1], the target named is Lysosomal acid glucosylceramidase (Homo sapiens) (UniProt P04062). The assay can be described thus: Glucocerebrosidase-p2 (AID 348; in the data active = potency below about 10 µM; note: potency is the fitted concentration of half-maximal effect). To be noted: purified GBA, blue fluorogenic substrate, 40 min. The procedure, abridged: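 Compounds titrated from 0.6 nM upwards against 0.2 nM enzyme in pH 5.9 citric acid/KH2PO4, taurocholate, tween-20; blue fluorogenic substrate 80 uM, 40 min room temperature, stopped and read Ex 365/Em 440 for AC50.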
Sequence of Lysosomal acid glucosylceramidase (Homo sapiens) (P04062 whole entry, looked up): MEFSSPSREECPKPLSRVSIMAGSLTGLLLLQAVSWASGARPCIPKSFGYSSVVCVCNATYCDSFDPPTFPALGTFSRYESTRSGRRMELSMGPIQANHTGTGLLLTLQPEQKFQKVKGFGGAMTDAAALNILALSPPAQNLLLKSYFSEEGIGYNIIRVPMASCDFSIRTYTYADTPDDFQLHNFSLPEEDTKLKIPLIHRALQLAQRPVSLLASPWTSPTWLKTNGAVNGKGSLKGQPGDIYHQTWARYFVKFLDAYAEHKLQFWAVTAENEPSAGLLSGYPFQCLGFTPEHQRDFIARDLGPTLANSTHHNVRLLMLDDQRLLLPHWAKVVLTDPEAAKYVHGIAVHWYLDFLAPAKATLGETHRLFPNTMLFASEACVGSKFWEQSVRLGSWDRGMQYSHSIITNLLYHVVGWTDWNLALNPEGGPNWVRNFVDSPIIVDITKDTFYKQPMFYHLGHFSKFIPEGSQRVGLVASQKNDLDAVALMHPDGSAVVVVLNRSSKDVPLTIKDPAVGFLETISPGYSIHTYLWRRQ

Assay [2] can be described thus: AP1 Signaling Pathway (AID 357; active = well fitted curve in either direction with a large enough effect, not every such curve was filed as active;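 note: ME-180 reporter cells stimulated with EGF at its EC50 level; % is set by controls: 0 for no effect and ±100 for the full control effect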). Conditions: ME-180 AP-1-bla reporter, EGF-induced, beta-lactamase ratio, 5 h; at 7.69 µM (top of the series) unless noted. The procedure, abridged: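 In this screen, ME-180 cells in Opti-MEM with 0.5% dialyzed FBS received EC50 EGF and compound titrations for 5 h. AP-1 reporter beta-lactamase was detected via CCF4 ratio, giving AC50 for positive and negative modulators.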

A short description of assay [3]: NFAT Signaling Pathway (AID 444; active = well fitted curve in either direction with a large enough effect, not every such curve was filed as active;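 note: carbachol stimulus at about its EC50 of 1 µM final; % is set by controls: 0 for no effect and ±100 for the full control effect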). Conditions: Jurkat NFAT-bla M1, carbachol, beta-lactamase ratio, 5 h; at 7.69 µM (top of the series) unless noted. The essentials: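 Jurkat cells carrying an NFAT-driven β-lactamase reporter and co-transfected muscarinic M1 receptor were treated with compound plus carbachol (1 uM final, an EC50 level) for 5 h at 37 °C. CCF4 loading followed for 1 h at RT; 460/530 nm ratio gave %activity.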

A short description of assay [4]: Stat Signaling Pathway (AID 446; active = well fitted curve in either direction with a large enough effect, not every such curve was filed as active;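 note: ME-180 cervical cancer cells given 40 pM IL-6 alongside compound; SIE-controlled beta-lactamase reporter measured as 460/530 nm FRET emission ratio; % is set by controls: 0 for no effect and ±100 for the full control effect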). Conditions: ME-180 (cervical carcinoma) SIE beta-lactamase reporter, IL-6 stimulated, 5 h; at 7.69 µM (top of the series) unless noted. The essentials:
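ME-180 SIE-bla cells; overnight plating; cpd + IL-6 40 pM, 5 h, 37 C; LiveBLAzer 2.5 h RT; 460/530 nm emission ratio. Normalized to 300 pM IL-6 and 125 nM JAK inhibitor controls.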

The target of assay [5] is Glucocorticoid receptor (Homo sapiens) (UniProt P04150). The assay can be described thus: GR-GFP Redistribution (AID 450;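 active = compounds whose dose series gives a full or clear partial fitted curve of increased nuclear translocation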; note: potency is the fitted concentration of half-maximal effect). Conditions: U2OS GR-GFP nuclear translocation, laser cytometry, 2 h.
Sequence of Glucocorticoid receptor (Homo sapiens) (P04150 whole entry, looked up): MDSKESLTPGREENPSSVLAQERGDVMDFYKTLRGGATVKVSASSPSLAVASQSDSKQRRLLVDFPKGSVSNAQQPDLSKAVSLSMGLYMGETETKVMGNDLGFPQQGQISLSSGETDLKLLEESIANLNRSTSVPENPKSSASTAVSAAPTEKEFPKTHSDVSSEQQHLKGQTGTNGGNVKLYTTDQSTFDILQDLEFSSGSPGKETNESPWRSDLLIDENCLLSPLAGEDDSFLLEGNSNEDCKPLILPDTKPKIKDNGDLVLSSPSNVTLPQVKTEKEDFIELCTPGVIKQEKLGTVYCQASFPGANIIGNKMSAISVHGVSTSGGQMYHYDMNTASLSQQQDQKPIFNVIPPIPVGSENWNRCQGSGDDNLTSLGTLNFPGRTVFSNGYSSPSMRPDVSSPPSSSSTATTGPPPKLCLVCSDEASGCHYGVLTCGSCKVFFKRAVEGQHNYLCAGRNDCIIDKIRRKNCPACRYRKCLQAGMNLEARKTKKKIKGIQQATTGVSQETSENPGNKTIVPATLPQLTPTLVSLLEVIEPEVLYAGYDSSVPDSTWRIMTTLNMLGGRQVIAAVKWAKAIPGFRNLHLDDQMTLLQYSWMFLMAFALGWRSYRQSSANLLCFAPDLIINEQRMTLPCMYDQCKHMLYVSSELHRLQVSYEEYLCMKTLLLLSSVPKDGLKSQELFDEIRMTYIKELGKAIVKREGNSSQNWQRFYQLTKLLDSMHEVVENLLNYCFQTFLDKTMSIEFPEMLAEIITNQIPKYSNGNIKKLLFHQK
Assay [6] shares this target. Nature of the assay: GR-EFC Redistribution (AID 451; calls by dose curve; note: potency is the fitted concentration of half-maximal effect). Conditions: CHO-K1 GR-EFC translocation, beta-gal luminescence, 2 h. The procedure, abridged:
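CHO-K1 cells stably expressing nuclear-localized β-gal enzyme acceptor and GR fused C-terminally to the enzyme donor fragment; ligand-driven nuclear translocation restores β-gal by complementation. Compounds titrated up to 46 uM final, 2 h at 37 °C; luminescence read.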

Assay [7] addresses Mitogen-activated protein kinase 10 (Mus musculus) (UniProt Q61831). The assay can be described thus: JNK3 AlphaScreen Assay (AID 530; active = well fitted curve in either direction with a large enough effect, not every such curve was filed as active;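 note: kinase came from lysate of stimulated human HepG2 cells; signal reports phosphorylation of biotinylated GST-cJun 1-79 at Ser73 with 10 µM ATP; % is set by controls: 0 for no effect and ±100 for the full control effect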). Conditions: JNK3 lysate, c-Jun phosphorylation; series mostly up to 57.1 µM. The procedure, abridged:
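JNK3 came from HepG2 lysates pre-activated with IL-1beta and TNF-alpha and phosphorylated biotinylated GST-cJun (1-79) at 10 uM ATP, pH 7.6, room temperature. Compounds were titrated. AlphaScreen signal used anti-phospho-cJun (Ser73) antibody.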
On the technique in general: Bead proximity is the source of the signal in Alpha formats.

The target of assay [8] is 3',5'-cyclic-AMP phosphodiesterase 4B (Homo sapiens) (UniProt Q07343). Nature of the assay: qHTS Assay for Inhibitors of PDE-IV (AID 607; active = well fitted activation curve with a large enough effect in the main read-out, with a control signal flat, not every such curve was filed as active; note: % of control where 0% means no effect). To be noted: HEK293 ACTOne CNG channel cells, membrane potential fluorescence; series mostly up to 22.9 µM. The procedure, abridged:
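ACTOne HEK293 cells carry a modified cAMP-gated CNG channel and express endogenous PDE4; plated 1000 cells/well, compounds up to 22.9 uM final. Membrane-potential dye fluorescence (ex 535/em 590) was read; parental cells received 10 uM forskolin + 100 uM RO 20-1724.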
A general note: Quantitative high-throughput screening tests each substance at several concentrations.

Assay [9] can be described thus: qHTS Assay for Lipid Storage Modulators (AID 1519; calls by dose curve). To be noted: Drosophila S3 cells, BODIPY lipid droplet/cell ratio, laser cytometry, cells loaded with oleic acid; for activity change, negative = inhibition: at 57.5 µM (top of the series). The procedure, abridged: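 Cells seeded at 5,000 per well were treated with compounds over a concentration series and loaded with oleic acid (400 uM, as added). Lipid droplet fluorescence (488 nm excitation, 500-530 nm channel) was read by laser-scanning cytometry and normalized to 20 uM Triacsin C.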

Assay [10] has as its target Dual specificity protein kinase CLK4 (Homo sapiens) (UniProt Q9HAZ1). The assay can be described thus: qHTS Assay for Inhibitors of CDC-like Kinase 4 (Kinase-Glo Assay) (AID 1770). Note: % is set by controls: 0 for no effect and ±100 for the full control effect; nearly all actives have a fitted effect of over 65% in size. To be noted: recombinant Clk4, Kinase-Glo ATP depletion luminescence; series mostly up to 66.7 µM. The essentials:
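Substrate mix (RS peptide 100 uM, ATP 1 uM) dispensed, compound pinned in, then Clk4 added to 25 nM final. Incubated 4.5 h at RT; Kinase-Glo reagent added, luminescence read after 5 min.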

Assay [11] shares this target. The assay can be described thus: qHTS Assay for Inhibitors of CDC-like Kinase 4 (ADP-Glo Assay) (AID 1771). Note: % is set by controls: 0 for no effect and ±100 for the full control effect; nearly all actives have a fitted effect of over 70% in size. Conditions: recombinant CLK4, ADP-Glo luminescence; series mostly up to 80 µM. The procedure, abridged: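 Clk4 (25 nM) was incubated 1 hr at room temperature with 100 uM RS repeat peptide and 1 uM ATP in buffer with 2 mM MgCl2, 0.5 mM EGTA, 2.5 mM DTT. ADP formed was quantified by ADP-Glo luminescence.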

The target is the same in assay [12]. Nature of the assay: qHTS Assay for Inhibitors of CDC-like Kinase 4 (ADP-FP Assay) (AID 1795). Note: % is set by controls: 0 for no effect and ±100 for the full control effect; nearly all actives have a fitted effect of over 60% in size. Conditions: Transcreener ADP fluorescence polarization; series mostly up to 50 µM. The essentials:
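Clk4 6.25 nM; RS peptide 100 uM; ATP 1 uM; 25 mM Tris pH 7.5, 10 mM MgCl2; 1 h reaction. ADP detected via antibody/orange tracer FP displacement; TG003 positive control.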

In assay [13] the target is Ubiquitin carboxyl-terminal hydrolase 1 (Homo sapiens) (UniProt O94782). Nature of the assay: Inhibitors of USP1/UAF1: Pilot qHTS (AID 504865).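 Note: rhodamine fluorescence freed from ubiquitin-rhodamine substrate followed over time; top concentration of the series differs between compounds; % is set by controls: 0 for no effect and ±100 for the full control effect; nearly all actives have a fitted effect of over 35% in size.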 To be noted: purified USP1/UAF1, Ub-rhodamine cleavage fluorescence; series mostly up to 54.9 µM. The procedure, abridged: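 In 50mM HEPES pH 7.8 containing 0.5mM EDTA, 1mM TCEP, 0.1 mg/ml BSA and 0.01% Tween-20, 1nM USP1/UAF1 is exposed to compound for 15 min, then Ub-Rho (150nM final) is added and fluorescence is read over time.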
Sequence of Ubiquitin carboxyl-terminal hydrolase 1 (Homo sapiens) (O94782 whole entry, looked up): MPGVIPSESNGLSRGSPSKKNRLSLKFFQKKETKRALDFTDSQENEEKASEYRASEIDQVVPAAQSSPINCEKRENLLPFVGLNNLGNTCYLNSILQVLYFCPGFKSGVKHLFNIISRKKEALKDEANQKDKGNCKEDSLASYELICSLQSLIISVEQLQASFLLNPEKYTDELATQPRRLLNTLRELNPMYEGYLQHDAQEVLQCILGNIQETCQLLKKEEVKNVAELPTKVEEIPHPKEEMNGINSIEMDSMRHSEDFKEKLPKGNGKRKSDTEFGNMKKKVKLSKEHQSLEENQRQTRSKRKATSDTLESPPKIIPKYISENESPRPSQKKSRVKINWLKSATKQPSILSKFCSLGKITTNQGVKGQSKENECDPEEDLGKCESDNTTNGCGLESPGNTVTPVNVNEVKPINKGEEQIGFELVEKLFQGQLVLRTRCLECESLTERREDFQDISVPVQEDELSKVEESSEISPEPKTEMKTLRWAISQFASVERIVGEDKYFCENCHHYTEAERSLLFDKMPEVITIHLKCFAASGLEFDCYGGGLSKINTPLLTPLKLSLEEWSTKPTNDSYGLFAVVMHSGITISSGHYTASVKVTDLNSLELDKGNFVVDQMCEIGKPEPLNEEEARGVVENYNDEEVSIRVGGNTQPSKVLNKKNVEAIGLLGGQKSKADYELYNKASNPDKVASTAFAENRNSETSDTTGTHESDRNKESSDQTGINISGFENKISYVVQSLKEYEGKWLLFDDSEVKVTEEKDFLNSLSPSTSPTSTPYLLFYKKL

Assay [14] is described as follows: Primary qHTS for small molecule stabilizers of the endoplasmic reticulum resident proteome: Secreted ER Calcium Modulated Protein (SERCaMP) assay (AID 1508630). Note: % is set by controls: 0 for no effect and ±100 for the full control effect. Conditions: SH-SY5Y GLuc-SERCaMP (Gaussia luciferase released on ER calcium loss) secretion, thapsigargin, luminescence; series mostly up to 38.4 µM. The essentials: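 GLuc-SERCaMP-expressing SH-SY5Y cells, pretreated 16 h with compound, are challenged with thapsigargin to empty ER calcium stores; after 4 h, coelenterazine is added directly to the medium and luminescence is imaged.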

Where [15] appears, read: measured here: cell count channel max response.
Setting [16] is: measured here: lipid channel max response.

Records with an inconclusive call do not appear. The source made the active and inactive calls. Unless noted, calls come from the whole dose curve; as a rule, active = well fitted curve in the direction sought with a large enough effect; inconclusive = small, poorly fitted or top-dose-only effect, or another doubt; inactive = no such curve, though single readings can be large; an effect the other way counts as inactive or inconclusive.

Sequence of Dual specificity protein kinase CLK4 (Homo sapiens) (Q9HAZ1 whole entry, looked up): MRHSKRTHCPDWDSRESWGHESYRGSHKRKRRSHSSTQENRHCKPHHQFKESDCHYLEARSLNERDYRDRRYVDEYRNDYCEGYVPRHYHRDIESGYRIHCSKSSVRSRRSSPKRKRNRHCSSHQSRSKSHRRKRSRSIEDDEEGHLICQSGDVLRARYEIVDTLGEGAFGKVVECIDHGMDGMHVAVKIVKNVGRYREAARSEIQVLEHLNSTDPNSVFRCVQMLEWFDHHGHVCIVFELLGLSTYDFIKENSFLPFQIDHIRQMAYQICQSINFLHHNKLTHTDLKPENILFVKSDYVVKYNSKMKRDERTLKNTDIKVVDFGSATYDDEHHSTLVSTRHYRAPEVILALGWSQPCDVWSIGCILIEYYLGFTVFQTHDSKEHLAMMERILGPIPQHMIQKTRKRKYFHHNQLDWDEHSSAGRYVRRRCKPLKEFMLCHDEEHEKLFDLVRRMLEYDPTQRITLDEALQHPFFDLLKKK
Sequence of 3',5'-cyclic-AMP phosphodiesterase 4B (Homo sapiens) (Q07343 whole entry, looked up): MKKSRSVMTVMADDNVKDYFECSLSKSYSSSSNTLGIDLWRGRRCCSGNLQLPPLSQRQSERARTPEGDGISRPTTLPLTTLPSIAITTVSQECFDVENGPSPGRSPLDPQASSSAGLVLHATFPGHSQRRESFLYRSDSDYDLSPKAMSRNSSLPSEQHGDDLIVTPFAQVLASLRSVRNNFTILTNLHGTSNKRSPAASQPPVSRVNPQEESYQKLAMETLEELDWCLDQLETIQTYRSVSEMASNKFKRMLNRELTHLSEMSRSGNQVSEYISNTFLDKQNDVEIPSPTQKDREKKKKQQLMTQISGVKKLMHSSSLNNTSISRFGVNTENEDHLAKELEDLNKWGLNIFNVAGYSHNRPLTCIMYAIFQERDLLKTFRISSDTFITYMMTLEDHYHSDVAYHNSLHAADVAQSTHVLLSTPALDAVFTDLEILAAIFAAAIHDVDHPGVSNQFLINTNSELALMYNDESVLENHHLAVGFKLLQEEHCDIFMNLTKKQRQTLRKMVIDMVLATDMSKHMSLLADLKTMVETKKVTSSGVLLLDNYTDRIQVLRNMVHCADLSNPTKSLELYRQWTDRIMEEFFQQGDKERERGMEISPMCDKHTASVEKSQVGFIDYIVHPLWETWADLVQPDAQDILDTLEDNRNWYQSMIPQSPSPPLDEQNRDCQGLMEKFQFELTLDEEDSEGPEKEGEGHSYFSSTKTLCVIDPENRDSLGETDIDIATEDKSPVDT

Take `COc1ccccc1-c1nccc(NC2CCNCC2)n1`: the Potency in [1] was > 11.4 µM (inactive); in [5], > 46 µM (inactive); in [6] it was > 46 µM (inactive). The activity change, negative = inhibition in assay [2] was 3.56% (inactive); in assay [3], 5.88% (inactive); in [9] it was 2.87% (inactive). For the same compound, the activity, negative = inhibition in [4] was 27.9% (inactive). For the same compound, the compound was classed as inactive in assay [7]. Further, the Potency result in assay [8], in [10], in [11], in assay [12], in assay [13] and in assay [14] was “inactive” in each case. Also, the max response in assay [9] (setting [15]) came out at 7.38%; in assay [9] (setting [16]) it was 8.77%.

As to `O=c1c(-c2ccc(Cl)cc2)nc2cnc(N3CCOCC3)nc2n1C[C@H]1CCCO1`, the results for the Potency in assay [1] and in assay [5] were > 11.4 µM (inactive) and > 9.22 µM (inactive), respectively. In addition, the activity change, negative = inhibition was -9.09% (inactive) in assay [2], -5.22% (inactive) in [3] and -4.84% (inactive) in assay [9]. Besides, the activity, negative = inhibition in assay [4] was -0.789% (inactive). Further, the compound was called inactive in [7]. Besides, the Potency entry in assay [8], in assay [10], in assay [11], in [12], in [13] and in [14] was “inactive” each time. For the same compound, the max response in assay [9] (setting [15]) was 4.1%; in assay [9] (setting [16]) it was -3.15%.

Take `Cn1c(=O)c(-c2ccc(Cl)cc2)nc2cnc(Nc3ccccc3)nc21`: the Potency is > 11.4 µM (inactive) in assay [1], > 9.22 µM (inactive) in [5] and > 46 µM (inactive) in [6]. The activity change, negative = inhibition in assay [2] was -22.9% (inactive); in assay [3], -8.39% (inactive); in [9], -14.5% (inactive). Further, the activity, negative = inhibition in assay [4] was -6.29% (inactive). The result in [7] was inactive. Further, the Potency result in assay [8], in assay [10], in [11], in [12], in assay [13] and in assay [14] was “inactive” throughout. Besides, the max response in assay [9] (setting [15]) was 23.4%; in [9] (setting [16]), -1.32%.

As to `CN1CCN(c2cc(-c3ccoc3)ncn2)CC1`, the values for the Potency in assay [1], in assay [5] and in [6] were > 11.4 µM (inactive), > 46 µM (inactive) and > 46 µM (inactive), respectively. Further, the results for the activity change, negative = inhibition in assay [2], in [3] and in assay [9] were -1.21% (inactive), -3.33% (inactive) and 6.62% (inactive), respectively. Also, in assay [4], the activity, negative = inhibition is 8.56% (inactive). Besides, the outcome in [7] was inactive. For the same compound, the Potency entry in [8], in assay [10], in [11], in assay [12], in assay [13] and in assay [14] was “inactive” throughout. Also, the values for the max response in [9] (setting [15]) and in [9] (setting [16]) were 23% and 27.8%, respectively.

For `COCCn1c(=O)c(-c2cn(C)c3ccccc23)nc2cnc(Oc3cccc(Cl)c3)nc21`, the results for the Potency in assay [1], in assay [5] and in assay [6] were > 11.4 µM (inactive), > 9.22 µM (inactive) and > 46 µM (inactive), respectively. The figures for the activity change, negative = inhibition in [2], in assay [3] and in assay [9] were -7.97% (inactive), 5.68% (inactive) and -4.01% (inactive), respectively. Moreover, the activity, negative = inhibition in assay [4] was 3.06% (inactive). Moreover, the Potency entry in [8], in assay [10], in assay [11], in assay [12], in [13] and in assay [14] was “inactive” throughout. Moreover, the max response in assay [9] (setting [15]) was 23.7%; in assay [9] (setting [16]), 16.7%.

For `COCCNc1ncncc1-c1ccccc1OC`, the values for the Potency in assay [1] and in assay [5] were > 11.4 µM (inactive) and > 46 µM (inactive), respectively. Also, the activity change, negative = inhibition in assay [2] was 0.174% (inactive); in assay [3], 6.41% (inactive); in assay [9] it was 4.36% (inactive). Further, in assay [4], the activity, negative = inhibition is 16.6% (inactive). The outcome in assay [7] was inactive. In addition, the Potency entry in assay [8], in assay [10], in [11], in assay [12], in assay [13] and in assay [14] was “inactive” throughout. The max response in assay [9] (setting [15]) came out at 20.6%; in [9] (setting [16]), 16.6%.
